Publication PMC5540273 (PLoS ONE, 2017)

test system: CAMK4; conditions: concentration: 1 μM, replicates: in singlicate; n = 1
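Also: KINOMEscan kinase panel screen.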

Structure (SMILES)	%Inh [%]
CN1C(=O)C(Nc2ccc(Cl)c(C(=O)O)c2)=C(c2ccc(Cl)cc2)C1=O [SB-404290]	0
Cc1cccc(-c2nc(-c3ccc(S(C)(=O)=O)cc3)sc2-c2ccnc(NCCc3ccccc3)c2)c1	0
COc1cccc(-c2cc(-c3c[nH]nc3-c3ccccn3)ccn2)c1 [GW680338]	0
Cl.NC(=O)c1cccc(Nc2nccc(Nc3ccc(Oc4cccc(Cl)c4)c(Cl)c3)n2)c1 [GW659008]	0
Cn1ccc2ncnc(Oc3ccc(NC(=O)Nc4ccccc4)cc3)c21	0
Cc1ccc(C(=O)Nc2ccc(Nc3ccnc4cc(-c5ccccn5)ccc34)cc2O)cc1.Cl [GW440146]	0
Cc1c(O)cccc1Nc1ccnc2ccc(C(F)(F)F)cc12.Cl [GW466413]	0
CC(C)(C)c1ccc(C(=O)Nc2cn3cc(-c4cccnc4)ccc3n2)cc1	0
CC1=C(C(=O)Nc2cc3cn[nH]c3cc2F)C(c2ccc(C(F)(F)F)cc2)CC(=O)N1 (centres unmarked) [GSK429286]	0
Cl.c1ccc(-c2n[nH]cc2-c2ccnc(-c3ccc(CN4CCOCC4)cc3)c2)nc1 [GW776245]	0
Cc1cccc(-c2cc(Nc3ccncc3)c3ccccc3n2)n1 [GSK223675]	0
Cc1cccc(-c2nc(Nc3ccncc3)c3ccccc3n2)n1 [GW855857]	47
COc1ccc2nc(-c3cccc(C)n3)nc(Nc3ccncc3)c2c1 [GSK204919]	0
COc1ccc(C2=C(Nc3cccc(C(=O)O)c3)C(=O)NC2=O)cc1 [SB-390765]	0
COc1ccc(Nc2nccc(-c3cccc(NC(=O)c4cc5cc(F)ccc5[nH]4)c3)n2)cc1 [GSK1229782]	0
CCCc1ccc(S(=O)(=O)NC2CCN(c3ccnc(Nc4ccc(F)cc4)n3)C2)cc1 (centres unmarked) [GSK1379715]	0
CSc1nn2c(=O)cc(N3CCOCC3)nc2n1Cc1cccc(C(F)(F)F)c1C [GSK2363608]	0
CC(=O)Nc1nc2cnc(Nc3cc(NC(=O)c4cccc(CCC#N)c4)ccc3C)nc2s1	15

Structure (SMILES)	%Inh [%]
Cc1ccc(NC(=O)Nc2cc(C(C)(C)C)nn2-c2ccccc2)cc1 [GSK1014915]	0
Cc1cccc(-c2nc(Nc3ccc4[nH]ncc4c3)c3ccccc3n2)n1 [GW857175]	0
Cc1cccc(-c2nc(C)cc(Nc3ccncc3)n2)n1 [GSK257997]	0
CS(=O)(=O)c1ccc(-c2nc3n(c2-c2ccncc2)CCC3)cc1 [SKF-105942]	0
O=C(Nc1ccc2c(c1)OCO2)NC1CCN(c2ccnc(Nc3ccc(F)cc3)n2)C1 (centres unmarked) [GSK1379724]	1
O=c1cc(N2CCOCC2)nc2n(Cc3cccc(Cl)c3Cl)ccn12 [GSK2286295]	0
COC(=O)c1c(-c2ccccc2)c2cc(OC)ccc2c(=O)n1Cc1ccccc1	0
O=C(Nc1ccccc1)Nc1cccc(Oc2ccc3nccn3n2)c1	7
Fc1cc(Cl)ccc1Nc1ccnc2cc(I)ccc12 [GW551191]	0
Cc1ccc(NC(=O)Nc2cccc(Cl)c2)cc1-c1ccc(C(=O)Nc2ccncc2)cc1 [GSK1398468]	0
O=C(O)COc1ncnc2cc(-c3ccc4[nH]ncc4c3)sc12	7
Cn1ccc2ncnc(Oc3cccc(C(=O)Nc4ccccc4)c3)c21	0
Cc1ccccc1-n1cnc2c(N)ncnc21 [SKF-97510]	0
COc1cc2ncnc(Nc3ccc4nc(-c5ccccc5)[nH]c4c3)c2cc1OC.Cl [GW282450]	0
Cl.O=C(Nc1cccc(-c2nn3ncccc3c2-c2ccnc(Nc3cccnc3)n2)c1)c1c(F)cccc1F [GSK312879]	0
NC(=O)c1nnc2ccccc2c1N	0
CN(C)CCN(C)C(=O)c1cc(-c2ccncc2)c(-c2ccc(Cl)c(O)c2)o1.Cl.Cl [SB-710397]	0
